High-throughput results as filed in PubChem.
Only some compounds are listed: those with a hit (about 12% of all), similar ones and a draw of the others.
SARS PLP yeast: blocks SARS-CoV papain-like protease in a yeast assay; S. cerevisiae expressing SARS-CoV PLpro, growth rescue; Potency, µM (series often up to 32.9 µM), inactives show at the top dose activity, positive = growth rescue, usual class: activators; 330,000 tested, 0.19% active; calls by dose curve; note: 0% is about no effect; nearly all actives have a fitted effect of over 55% in size
AmpC no deterg: AmpC beta-lactamase inhibition without detergent. P00811. Potency, µM (top dose mostly 57.1 µM), without a hit: at the top dose activity change, negative = inhibition, usual class: inhibitors. 330,000 tested, 0.52% active. AmpC nitrocefin hydrolysis, absorbance 480 nm, 0.0001% Triton;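 note: plate controls were no compound for no effect and no enzyme for full effect; nearly all actives have a fitted effect of over 20% in size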
Target sequence (P00811 whole entry, looked up): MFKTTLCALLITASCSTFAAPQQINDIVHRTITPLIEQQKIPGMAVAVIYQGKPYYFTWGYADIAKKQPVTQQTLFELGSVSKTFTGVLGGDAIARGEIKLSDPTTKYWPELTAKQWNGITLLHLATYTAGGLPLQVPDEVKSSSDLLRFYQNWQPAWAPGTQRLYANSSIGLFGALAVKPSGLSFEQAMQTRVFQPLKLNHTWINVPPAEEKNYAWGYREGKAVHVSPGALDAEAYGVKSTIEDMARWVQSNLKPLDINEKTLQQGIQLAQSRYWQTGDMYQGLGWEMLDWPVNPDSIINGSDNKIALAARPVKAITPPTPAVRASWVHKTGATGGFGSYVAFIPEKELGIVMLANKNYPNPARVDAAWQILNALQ
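AmpC (5.3 nM in the dispensed reagent) in 20 mM phosphate pH 7.0 with 0.01% (detergent screen) or 0.0001% Triton X-100 was preincubated with compounds for 15 min at room temperature. Nitrocefin was then added from an 800 uM solution, and hydrolysis was followed at 480 nm.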
Pf growth 48h: inhibits P. falciparum growth in the first generation, 48 h; P. falciparum luciferase growth in erythrocytes, 48 h; Potency, µM (highest dose often 28.7 µM), for the others: at the top dose activity change, negative = inhibition, usual class: inhibitors; 310,000 tested, 5.9% active; note: % is set by controls: 0 for no effect and ±100 for the full control effect
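Erythrocytes infected with P. falciparum carrying an integrated firefly luciferase reporter (2% hematocrit, 0.1% parasitemia final) were exposed to compounds in RPMI 1640 with 0.5% Albumax at 37 C, 5% CO2. Growth inhibition was scored as reduced luminescence.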
Sm TGR block: blocks Schistosoma mansoni thioredoxin glutathione reductase | 360,000 tested, 3% active | Potency, µM (doses to about 114 µM), without a hit: at the highest dose activity change, negative = inhibition, hits mostly inhibitors | Q962Y6 | purified TGR, DTNB reduction, TNB absorbance 405 nm; note: % is set by controls: 0 for no effect and ±100 for the full control effect; nearly all actives have a fitted effect of over 60% in size
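Kinetic colorimetric format: TGR-catalysed, NADPH-driven DTNB reduction monitored via TNB absorbance. Enzyme dispensed at 20 nM; compound exposure 15 min at room temperature before reaction start.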
Pf growth 96h: P. falciparum growth inhibition at 96 hour, primary screen for plastid delayed-death inhibitors; P. falciparum luciferase reporter growth, 96 h; Potency, µM (doses to about 28.7 µM), without a hit: top-dose activity change, negative = inhibition, most hits filed as inhibitors; 320,000 tested, 6.9% active; note: % is set by controls: 0 for no effect and ±100 for the full control effect
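Delayed-death screen, second-generation endpoint: infected erythrocytes, 2% hematocrit, 0.05% parasitemia final; 96 hours at 37 C, 5% CO2; luciferase detection reagent; luminescence decrease equals reduced growth.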
AmpC detergent: inhibitors of E. coli AmpC beta-lactamase with detergent; AID 485294; P00811; AmpC hydrolysis of nitrocefin, absorbance 480 nm, 0.01% Triton; Potency, µM (titrated, usually from 114 µM), for inactives: top-dose activity change, negative = inhibition, most hits filed as inhibitors; 370,000 tested, 0.041% active;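 note: 0% = no-compound wells and -100% = no-enzyme wells; nearly all actives have a fitted effect of over 25% in size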
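20 mM phosphate pH 7.0 + 0.01% (detergent screen) or 0.0001% Triton X-100; 5.3 nM AmpC reagent; cpd preinc 15 min RT; nitrocefin (800 uM stock) to start; A480 q20 s × 4 min; Activity was normalised to no-enzyme and no-compound control wells.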
An asterisk follows results filed as active; ? = inconclusive; / = no result given. Unless noted, calls come from the whole dose curve; as a rule, active = well fitted curve in the direction sought with a large enough effect; inconclusive = small, poorly fitted or top-dose-only effect, or another doubt; inactive = no such curve, though single readings can be large; an effect the other way counts as inactive or inconclusive. Potency is the fitted concentration of half-maximal effect.

SMILES | SARS PLP yeast | AmpC no deterg | Pf growth 48h | Sm TGR block | Pf growth 96h | AmpC detergent
COc1cc(NC(=O)COc2ccc(Cl)cc2)ccc1-c1cc2ccccc2oc1=O | -3% | -41% | ? | 5% | 4.1µM* | -14%
C=CCNc1ncnc2c1[nH]c1ccc(Cl)cc12 | 0% | -33% | ? | -20% | / | -3%
CCCn1cc(CN2CCC(Oc3ccc(C(=O)N4CCCC4)cc3)CC2)c(C)n1 | -3% | 3% | -16% | -17% | 10µM* | -2%
CC1=NN(C(=O)c2ccc(Cn3ccc([N+](=O)[O-])n3)cc2)C(O)(C(F)(F)F)C1 (stereo not drawn) | 5% | -58% | -6% | 17% | -1% | -3%
COc1ccc(C2C(C(=O)N3CCC4(CC3)OCCO4)CC(=O)N2c2ccc(OC)cc2)cc1 (stereo not drawn) | 4% | 91% | 12µM* | -15% | / | 2%
Cc1ccc(S(=O)(=O)N2CCOCC2)cc1NC(=O)CSc1nnc2cc(C)c3ccccc3n12 | 6% | 218% | 5.9µM* | 3% | 13µM* | 3%
COC(=O)[C@]1(C)N[C@H](c2ccc(-c3ccc(OC)cc3)cc2)[C@@H]2C(=O)N(C)C(=O)[C@@H]21 | -27% | -5% | / | / | / | /
Cc1ccc(S(=O)(=O)N[C@@H](CCCCN)C(=O)CCl)cc1 | / | / | ? | / | 12µM* | /
O=C(Oc1cc(=O)oc2c1c(=O)n1c3c(cccc23)CC1)c1ccccc1 | 1% | -10% | 2% | 10µM* | ? | 1%
Cc1cc(C)c(S(=O)(=O)c2ccccc2C)c(Oc2ccccc2)n1 | 8% | -7% | -14% | 7% | -11% | 0%
C=CCN1C(=O)CN=C1Nc1ccc(F)cc1 | 1% | 165% | 10µM* | 6% | ? | -3%
CCOC(=O)CCC(NC(=O)c1ccc(NCN2C(=O)CCC2=O)cc1)C(=O)OCC (stereo not drawn) | / | / | -8% | 5% | 2% | 7%
CN(CC(=O)Nc1ccc(Cl)c(Cl)c1)C(=O)C1CCCC1 | -4% | -6% | ? | -5% | 5.2µM* | -1%
CCC1CCCCN1C(=O)Cn1c(=O)n(CC2CCC(C(=O)NC)CC2)c(=O)c2sccc21 (stereo not drawn) | / | / | / | 1% | / | 4%
CSCC[C@H](NS(=O)(=O)c1ccc(C)cc1)C(=O)N1CCC(C(=O)N[C@H](C(=O)O)c2ccccc2)CC1 | 3% | -2% | 19% | -23% | -5% | ?
CCOc1ccc2nc(SCC(=O)NCc3ccco3)sc2c1 | -14% | -16% | 8.3µM* | -32% | -6% | -9%
CCOC(=O)/C(=C/c1cn(C)c2ccccc12)NC(=O)c1ccccc1 | 1% | 10% | -18% | -22% | ? | -7%
Cc1cccc(Nc2ncnc3onc(-c4cccc(Cl)c4)c23)c1C | -9% | -4% | ? | -13% | 9.3µM* | -17%
CNS(=O)(=O)c1cccc(C(=O)NCC(C)(C)N2CCCCC2)c1 | 0% | -16% | 17% | 0% | 28% | 1%
Cc1ccc(S(=O)(=O)NCC(=O)OCC(=O)N2CCN(C(=O)c3ccco3)CC2)cc1C | -4% | -7% | 30% | ? | 12% | -7%
CC(C)c1ccc(NC(=O)Cn2nnc(C(=O)NCc3ccco3)c2N)cc1 | 5% | -42% | 29% | -11% | 12µM* | -5%
c1ccc(-c2cn(-c3ccccc3)c3[n+]2CCCS3)cc1 | -1% | -9% | ? | 2% | ? | 2%
COc1cccc(C(c2sc3nc(-c4ccco4)nn3c2O)N2CCC(C)CC2)c1 (stereo not drawn) | / | / | / | 0% | / | -1%
CCc1ccc(OCC(=O)Nc2ncn[nH]2)c(Br)c1 | / | / | / | -1% | / | 1%
CCOC(=O)c1csc(N/N=C2\CCc3ccccc32)n1 | -1% | -2% | / | -35% | 13µM* | -3%
SMILES | SARS PLP yeast | AmpC no deterg | Pf growth 48h | Sm TGR block | Pf growth 96h | AmpC detergent
O=C(Nc1ccc(F)cc1)C1CCN(S(=O)(=O)c2ccc3[nH]c(=O)oc3c2)CC1 | -1% | -46% | 9% | -26% | 13µM* | -7%
Cc1cccc(NC(=O)N2CCc3c(sc4c3CCCC4)C2c2ccc(F)cc2)c1 (stereo not drawn) | / | / | / | 0% | / | 2%
CC(C)c1ccc(C2(C)NC(=O)N(CC(=O)NCC3COc4ccccc4O3)C2=O)cc1 (stereo not drawn) | -1% | 61% | ? | -8% | ? | 0%
O=C(/C=C/c1ccccc1)NC(=S)Nc1ccccc1O | -1% | -28% | 51% | 13% | -15% | -2%
COc1ccc2[nH]cc(C(=O)CN3CC(C)CC(C)C3)c2c1 (stereo not drawn) | -4% | -16% | -6% | -30% | 19% | 3%
COc1ccccc1N1CCN(c2nc3ccc(C(=O)c4ccccc4)cc3n3c(C)nnc23)CC1 | / | / | / | 5% | / | 23%
CC1CCCCN1C(=O)C1CCN(c2nc(-c3ccccc3)nc3c2CCC3)CC1 (stereo not drawn) | 1% | 181% | 7.4µM* | 2% | ? | 0%
CCCCn1c(-c2cccnc2)n[nH]c1=S | 5% | -13% | -1% | -8% | 2.6µM* | -4%
COc1cc(C(=O)Nc2ccc(S(=O)(=O)Nc3cnc4ccccc4n3)cc2)cc(OC)c1OC | -6% | -6% | ? | -8% | 12µM* | -2%
CC1CCCCN1S(=O)(=O)c1ccc(NC(=O)CSc2nnnn2C)cc1 (stereo not drawn) | -7% | -9% | -3% | 4% | ? | -13%
COc1cccc(-c2cc(=O)c3cc(NC(=O)c4ccccc4)ccc3[nH]2)c1 | 11% | -60% | ? | -11% | ? | -6%
NC(N)=NCCCC(NC(=O)c1ccccc1)C(=O)Nc1ccc([N+](=O)[O-])cc1 (stereo not drawn) | / | -40% | ? | 2% | 9.3µM* | -23%
COc1ccc(/C=C/C2=CC(C)(C)NC(=S)N2)cc1 | 1% | 8.9µM* | ? | 2.5µM* | 9.3µM* | -6%
CCc1nnc(NC(=O)c2ccc(S(=O)(=O)NCC(C)C)cc2)s1 | 4% | -26% | 9% | -15% | 1.7µM* | -2%
Cc1no[n+]([O-])c1COc1ccc(/C=N/n2nnnc2N)cc1 | 15% | -27% | -29% | -3% | 12µM* | 2%
COC(=O)C1=C(C)NC(=O)/C1=C\c1cccs1 | -1% | -9% | / | -24% | 27% | ?
CCN(CC)C(=O)CC(c1ccc(F)cc1)c1ccco1 (stereo not drawn) | -1% | 56% | ? | 28µM* | -24% | 0%
